ARNT-TACC3 inh = ARNT/TACC3 interaction disruption; Q9Y6A5; AlphaScreen His-ARNT PAS-B/GST-TACC3 binding, luminescence; TACC3 fragment carries E629A point mutation; inhibition, % at 9.99 µM; 390,000 compounds, 0.66% hits; AID 623870;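 active means mean inhibition of replicates at least 50% and at least half of replicates each reaching 50%; inconclusive means half or more replicates reach 50% but mean below 50%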
HSP90 inh = HSP90 refolding inhibition in rabbit reticulocyte lysate; luciferase refolding luminescence, 3 h; inhibition, % at 5.6 µM; 290,000 compounds, 0.91% hits; AID 1789;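 active means inhibition above the screen-wide mean plus 3 SD, computed separately per campaign, cut at about 16% in these data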;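 further: inhibitors lower the luminescence because luciferase stays unfolded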
HIF act = HIF pathway transcriptional activation. U2OS HRE-luciferase reporter, luminescence; normalized: DMSO 0%, desferrioxamine 100%. activation, % at 7.5 µM (by protocol). AID 1910. 300,000 compounds, 0.32% hits;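 active means mean activation of at least 10% of the iron chelator positive control signal, with at least half of replicates also reaching 10%; inconclusive means mean and replicate majority disagree about reaching 10%; inactive means mean and most replicates under 10%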
HSF1 inh = HSF1 inhibition; AID 2098; activity change, negative = inhibition, % at 7.5 µM (by protocol); NIH3T3-HGL HSE-luciferase, MG132-induced, luminescence 8 h; stronger effect = lower value; 300,000 compounds, 0.77% hits;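 active means more than half of replicate wells show activity change below -50%, luminescence cut by over half; inconclusive means some wells, but at most half, below -50%; inactive means no replicate well below -50%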;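 further: luciferase reports HSF-1 transcriptional activity via heat shock element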
HSF-1 act = increases HSF-1 driven luciferase reporter signal; 300,000 compounds, 1.7% hits; NIH3T3-HGL HSF-1 luciferase reporter, MG132, 8 h; 100% = twice DMSO control signal; activation, % at 9 µM; AID 504408;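 active means mean replicate activation of at least 50% with a set share of replicates each reaching 50%; inconclusive means only one of those two conditions met; inactive means mean below 50% and too few replicates reaching it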
Numbers stand for hits; - = inactive; ? = inconclusive; . = no result given. Hits are enriched below; roughly 3.1% of the tested compounds scored in any of these assays.

SMILES	ARNT-TACC3 inh	HSP90 inh	HIF act	HSF1 inh	HSF-1 act
Cc1noc(C)c1NC(=O)N(C)C[C@@H]1OCc2cnnn2CCCC(=O)N([C@H](C)CO)C[C@H]1C	-	.	.	.	.
COc1ccccc1-c1nnc(-c2ccc(N3CCOCC3)cc2)o1	-	-	-	-	59
O=c1c2ccccc2oc2cc(C#Cc3ccccn3)ccc12	-	.	-	-	63
COc1ccc(/C=C/c2nc3ccccc3n2C)cc1	-	40	-	-	-
CCCCn1cc(S(=O)(=O)c2ccccc2)c(=O)c2cc(C)ccc21	-	-	-	-73.6	-
NNC(=O)c1nn(-c2ccccc2)cc1O	.	-	-	-56	-
COC(=O)C[C@H]1C[C@H]2c3cc(NC(=O)Nc4ccccc4)ccc3O[C@H]2[C@H](CO)O1	-	.	.	.	.
O=C(COC(=O)C1CSC2(c3ccc(F)cc3)CCC(=O)N12)NC(=O)NC1CCCC1 (configuration not stated)	-	-	-	-	57
COc1ccccc1C(=O)OCC(=O)c1cccc([N+](=O)[O-])c1	-	-	-	-76	-
O=C(NCc1ccccc1)C(=O)c1cn(CC(=O)N2CCOCC2)c2ccccc12	-	-	197	-	-
C[C@H](CO)N1C[C@H](C)[C@@H](CN(C)S(=O)(=O)c2cccs2)Oc2ccc(NC(=O)CCCCCC(=O)Nc3ccccc3N)cc2CC1=O	-	.	.	.	.
CO[C@@H]1CN(C)C(=O)c2cc(NC(=O)Nc3ccccc3)ccc2OC[C@@H](C)N(C(=O)Nc2c(C)noc2C)C[C@@H]1C	-	.	.	.	.
COC(=O)C[C@@H]1C[C@H]2c3cc(NC(=O)c4cccnc4)ccc3O[C@H]2[C@@H](CO)O1	-	.	.	.	.
Cc1nc(SCC(=O)Nc2nccs2)c(C#N)c(C)c1C	-	.	.	.	.
O=C(/C=C/c1ccco1)Nc1nc(-c2ccccc2)cs1	-	-	-	-	58
C[C@H](CO)N1C[C@H](C)[C@H](CN(C)C(=O)c2ccc(F)cc2)OCc2ccccc2-c2c(n(C)c3ccccc23)C1=O	-	.	.	.	.
C[C@@H]1CCCCO[C@@H](CN(C)CC2CC2)[C@@H](C)CN([C@H](C)CO)C(=O)c2cc(NC(=O)Cc3ccccc3)ccc2O1	-	.	.	.	.
C[C@@H]1CN([C@@H](C)CO)S(=O)(=O)c2ccc(C3=CCCC3)cc2O[C@H]1CN(C)C(=O)C1CCCCC1	-	.	.	.	.
CCCS(=O)(=O)N1CCc2cc(OC)c(OC)cc2C1	-	-	-	-55	-
CC1CCCCN1C(=O)COc1ccccc1F (configuration not stated)	.	-	-	-	56
Cc1cccc(-c2noc(CN(C)S(=O)(=O)c3cc(Cl)ccc3Cl)n2)c1	-	-	167.5	-	-
CCOC(=O)Cc1cnc(NC(=O)c2ccccc2)s1	-	-	-	-54	-
C[C@@H]1CCCCO[C@@H](CN(C)S(=O)(=O)c2cn(C)cn2)[C@H](C)CN([C@@H](C)CO)C(=O)c2cc(NS(=O)(=O)c3ccccc3)ccc2O1	-	.	.	.	.
Cc1sc2nc(-c3ccncc3)[nH]c(=O)c2c1-c1ccccc1	.	-	-	-	-
Cn1c(/C=C/c2ccc([N+](=O)[O-])o2)nc2ccccc2c1=O	-	-	-	-	62
SMILES	ARNT-TACC3 inh	HSP90 inh	HIF act	HSF1 inh	HSF-1 act
O=c1[nH][nH]c2c(N=Cc3ccccc3O)ccc(F)c12	69	-	.	.	.
CN(C)C(=O)[C@H]1[C@H](CO)[C@H]2Cn3c(ccc(-c4ccccc4F)c3=O)[C@@H]1N2C(=O)c1ccccc1	-	.	.	.	.
CC[C@H](C)/C=C(C)/C=C/C(=O)Cc1cc(O)c(C)c(O)c1C=O	-	.	-	-	78.3
Cc1ccc(C(=O)NC(=C(Cl)Cl)S(=O)(=O)c2ccc(Cl)cc2)cc1	-	-	-	-	185.1
CCOc1ccc(-n2nnnc2-c2nc3ccccc3s2)cc1	-	-	-	-57	-
COc1cc(CNCCN2CCOCC2)ccc1OCc1c(Cl)cccc1Cl	.	-	-	-	-
COCC(=O)Nc1ccc2c(c1)OC[C@@H](C)N(CC1CC1)C[C@H](C)[C@H](OC)CN(C)C2=O	-	.	.	.	.
O=c1c2c(-c3ccccc3)csc2ncn1/N=C/c1cccc([N+](=O)[O-])c1O	72	-	-	-	-
C[C@H]1CN([C@@H](C)CO)C(=O)c2cc(NC(=O)C3CC3)ccc2O[C@H]1CN(C)C(=O)Nc1ccc(C(F)(F)F)cc1	-	.	.	.	.
COc1cc(C(c2c(C)[nH][nH]c2=O)c2c(C)[nH][nH]c2=O)cc([N+](=O)[O-])c1O	-	-	-	-	-
O=S(=O)(Cc1ccccc1)N1CCN(c2ccccc2)CC1	-	-	-	-	-
C[C@H]1CN([C@@H](C)CO)C(=O)c2cccc(NC(=O)C3CC3)c2O[C@H]1CN(C)C(=O)Nc1ccc(C(F)(F)F)cc1	-	.	.	.	.
O=C(Nc1nc(-c2ccncc2)cs1)c1ccc(S(=O)(=O)N2CCOCC2)cc1	-	-	.	-	-
Cc1ccc(-c2nc3ncccn3c2Nc2ccccc2C)o1	.	-	-	-	57
